Compound activity from PubChem BioAssay.
HttQ103 aggreg: mutant huntingtin aggregation inhibition; PC12 HttQ103-GFP aggregates, Acumen cytometry, 40 h; Potency, µM (titrated, usually from 46.1 µM), inactives show top-dose activity change, negative = inhibition, most hits filed as inhibitors; actives 1.1% (n = 220,000); AID 1688; further: potency means the concentration at half of the fitted maximal effect; on the % scale 0 is the no-effect control and ±100 the full control effect; nearly all actives have a fitted effect of over 60% in size
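Compounds (qHTS titration) were added to PC12 cells expressing an ecdysone-driven HTT exon 1 Q103–GFP fusion after induction with 100 nM tebufenozide. Aggregate formation was measured as GFP objects in cell lysates.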
IMPase cell inh: membrane-permeable compound that blocks inositol monophosphatase. P97697. CHO-M1 cells, IP1 accumulation, HTRF TR-FRET ratio. inhibition (IP1 accumulation), % at 46.1 µM. 120,000 tested, under 10 active. AID 901; active means well fitted curve in the direction sought with a large enough effect in the signal ratio, not every such curve was filed as active; inconclusive means small, poorly fitted or top-dose-only effect, or a change in a side signal; inactive means no such curve, though single readings can be large or run the other way; the % refers to the signal ratio;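 further: cells stimulated with carbachol in lithium chloride buffer; plate controls were DMSO basal wells for no effect and reference inhibitor wells for full effect; higher means more IMPase inhibition seen as more IP1 and lower FRET ratio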
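CHO-M1, 2000 cells/well, cultured 16–30 h; cpd up to 46 uM; carbachol (50 uM solution, stimulation buffer w/ 50 mM LiCl, pH 7.4), 30 min 37C; IP-One TR-FRET, 10 min RT; Ex 320/Em 665, 620; Hill-fit AC50.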
HPGD inh: blocks human HPGD enzyme activity; P15428; purified HPGD, NADH fluorescence kinetic, PGE2 substrate; Potency, µM, inactives show at the top dose activity change, negative = inhibition, usual class: inhibitors; actives 4.3% (n = 150,000); AID 894; active means well fitted inhibition curve with a large enough effect, not every such curve was filed as active; inconclusive means small, poorly fitted or top-dose-only effect, or another doubt; inactive means no such curve, though single readings can be large or run the other way; further: potency means the concentration at half of the fitted maximal effect; on the % scale 0 is the no-effect control and ±100 the full control effect
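20 nM HPGD preincubated 15 min at room temperature with compound in 50 mM Tris-HCl pH 8, 0.01% Tween 20. Started with 1 mM NAD+ and 30 uM prostaglandin E2; NADH fluorescence (360/450 nm) read 5 times over 30-s intervals, last minus first.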
HTT cytoprotect: cytoprotection in Huntington HTT-Q103 PC12 cell model; PC12 HTT-Q103 induced, cytoprotection, ATP luminescence, 40 h; Potency, µM (series often up to 56.4 µM), for the others: cytoprotection (ATP increase), usual class: activators; actives 0.14% (n = 230,000); AID 1471; further: potency means the concentration at half of the fitted maximal effect; % of control where 0% means no effect; nearly all actives have a fitted effect of over 45% in size
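ATP quantification (ATPlite) reports survival of PC12 cells in which tebufenozide, 100 nM final, switches on Htt exon 1 with 103 glutamines linked to GFP; compounds are titrated.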
ALDH1A1 inh: blocks purified human ALDH1A1 activity; P00352; Purified ALDH1A1, NADH fluorescence, propionaldehyde substrate; Potency, µM (top dose mostly 75.3 µM), for the others: at the highest dose activity, negative = inhibition, most hits filed as inhibitors; actives 7.3% (n = 220,000); AID 1030; active means well fitted inhibition curve with a large enough effect, not every such curve was filed as active; inconclusive means small, poorly fitted or top-dose-only effect, or another doubt; inactive means no such curve, though single readings can be large or run the other way;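 further: potency means the concentration at half of the fitted maximal effect; plate controls were no enzyme wells and a reference inhibitor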
Target sequence (P00352 whole entry, looked up): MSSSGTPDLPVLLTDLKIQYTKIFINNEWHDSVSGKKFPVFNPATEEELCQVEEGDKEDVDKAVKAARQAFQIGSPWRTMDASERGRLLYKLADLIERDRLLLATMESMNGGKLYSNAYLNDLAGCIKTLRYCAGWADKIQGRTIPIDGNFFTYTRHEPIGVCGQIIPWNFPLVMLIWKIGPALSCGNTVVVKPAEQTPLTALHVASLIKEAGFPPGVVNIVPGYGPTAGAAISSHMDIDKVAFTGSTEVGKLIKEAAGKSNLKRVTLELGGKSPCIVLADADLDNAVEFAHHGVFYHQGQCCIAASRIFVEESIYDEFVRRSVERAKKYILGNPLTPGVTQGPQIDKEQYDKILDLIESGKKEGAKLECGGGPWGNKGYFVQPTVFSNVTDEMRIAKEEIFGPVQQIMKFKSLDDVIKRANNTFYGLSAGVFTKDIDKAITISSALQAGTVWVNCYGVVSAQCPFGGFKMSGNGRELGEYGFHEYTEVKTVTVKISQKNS
IMPase Li cell: IMPase inhibition in cells with lithium potentiation; CHO-M1 cells, IP1 TR-FRET (IP-One), carbachol + lithium; actives 0.35% (n = 210,000); AID 1457; Potency, µM (doses to about 59.4 µM), without a hit: top-dose activity, negative = IMPase inhibition, usual class: inhibitors;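 further: IP1 builds up when IMPase is blocked and the TR-FRET signal falls; potency means the concentration at half of the fitted maximal effect; plate controls were basal vehicle for no effect and high inhibitor control for full effect; nearly all actives have a fitted effect of over 50% in size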
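Steps: plate 2000 CHO-M1 cells per well and culture 16–30 h; add compound and lithium; incubate 30 min, 37C; add d2-IP1 tracer and Eu cryptate anti-IP1 antibody in lysis buffer; read after 10 min at room temperature.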
* hit, by the source's call; ? = inconclusive; · = no result given; ! = not active in a repeat; [ ] = another dose, or the depositor's remark. Most compounds without a hit are left out; they make up all but 9.4% or so of the library. Unless noted, the call rests on the fitted dose curve; in most records, active means well fitted curve in the direction sought with a large enough effect; inconclusive means small, poorly fitted or top-dose-only effect, or another doubt; inactive means no such curve, though single readings can be large; an effect the other way counts as inactive or inconclusive.

SMILES	HttQ103 aggreg	IMPase cell inh	HPGD inh	HTT cytoprotect	ALDH1A1 inh	IMPase Li cell
COc1ccc(NC(=O)/C(Cl)=C(/Cl)S(=O)Cc2ccccc2)cn1 (configuration not stated)	5µM*	15	?	-91%	13µM*	73%[38.3 µM]
O=C1CC(c2ccccc2Cl)=NN(c2ncnc3ccccc23)C1=O	-12%	·	·	-24%	0.63µM*	18%
C/C(CCN1CCCc2nc(C)c(C)cc21)=N\O[C@@H](C)c1cn([C@@H]2COC[C@@H]2O)nn1	·	·	·	-8%[10 µM]	?	·
CN(C)c1ccc(C(C#N)c2ccc(Cl)cc2)nn1 (configuration not stated)	0%	·	·	16%[10 µM]	-7%	1%
COC(=O)c1ccc2c(=O)[nH]c(CN3c4ccccc4CC3C)nc2c1 (configuration not stated)	17%	2	-13%	-21%	11µM*	-4%[38.3 µM]
Fc1ccc(Nc2nc(-c3cccnc3)nc3ccccc23)cc1	·	·	?	-2%	3%	24%
Cc1sc(NC(=O)c2ccc(F)cc2)c(CN2CCCCCC2)c1C	-15%	·	-25%	15%[10 µM]	10µM*	-1%
c1cc(CSSCc2ccncc2)ccn1	·	·	-14%	0%[10 µM]	4µM*	2%
COc1ccccc1-n1nnnc1SCc1ccccc1	-17%	8	-12%	-9%[10 µM]	?	9%[38.3 µM]
Cc1ccc(C(C)C)c(OCc2ccc(C(=O)Nc3ccc(S(N)(=O)=O)cc3C)o2)c1	·	6	·	·	·	·
CN(Cc1cccc(F)c1)C(=O)c1ccc(S(=O)(=O)C(F)F)cc1	1%	7	32µM*	0%	?	1%[38.3 µM]
Cc1nn(-c2ccccc2)c(C)c1NC(=O)c1cccs1	-1%	1	-9%	-14%[10 µM]	3%	9%[38.3 µM]
CN(C)c1ccc(N/C=C/C(=O)c2ccco2)cc1	-22%	32	35µM*	-14%	28µM*	68%[38.3 µM]
COc1ccc(C(=O)C(CCC(CNC(C)(C)C)C(=O)c2ccc(OC)cc2)CNC(C)(C)C)cc1 (configuration not stated)	18µM*	·	-4%	·	8.9µM*	6%
CCOc1cc(CNc2ncc(-c3ccc(OC)cc3)n2C)ccc1O	7%	-4	-7%	-17%[0.074 µM]	14µM*	21%[38.3 µM]
Cc1ccc(S(=O)(=O)NCCCNC(=O)c2ccccc2)cc1	0%	-1	-12%	12%	13µM*	9%[38.3 µM]
O=S(=O)(O)c1cc(O)c2c(N=Nc3ccc(Nc4ccccc4)c4c(S(=O)(=O)O)cccc34)cc(S(=O)(=O)O)cc2c1	2%	·	·	-250%	·	·
O=C(Cc1coc(-c2ccc(F)cc2)n1)NC1CCCCC1	-7%	8	18µM*	0%	9%	8%[38.3 µM]
Cc1ccc(S(=O)(=O)Nc2cc3c(C(=O)OCc4ccccc4)c(C)oc3c3ccccc23)c(C)c1	·	0	·	·	·	·
CCOC(=O)c1c(NC(=O)C2CC2)sc(C)c1CC	-24%	·	?	·	22µM*	2%
S=c1[nH]c(-c2ccccc2)cs1	-4%	·	·	-31%	3.5µM*	-2%
CCc1nnc(NC(=O)CSc2nnnn2C)s1	7%	4	?	15%[1.9 µM]	4%	2%
CCOc1ccc(CCNC(=O)CSc2nnnn2C)cc1OCC	-11%	·	·	-36%	0%	-7%
N#CC1=C(N)OC2=C(C(=O)CCC2)C12CCN(C(=O)OCc1ccccc1)CC2	7%	-3	-24%	-12%	?	2%[38.3 µM]
CCN(CC)S(=O)(=O)c1ccc(N2CCCC2)c(NS(=O)(=O)c2ccc(F)cc2)c1	?	·	-27%	21%[10 µM]	0.63µM*	28%
SMILES	HttQ103 aggreg	IMPase cell inh	HPGD inh	HTT cytoprotect	ALDH1A1 inh	IMPase Li cell
COc1cccc(OCCCOc2ccc([N+](=O)[O-])cc2Cl)c1	-28%	-8	18µM*	7%	-6%	17%[38.3 µM]
COc1ccc(OCC2CC3C(CCC(C)C3c3ccc(Br)cc3)C(=O)O2)cc1 (configuration not stated)	·	·	·	-1%[10 µM]	0%[13.5 µM]	·
C[C@]12CCC(=O)C=C1CCC1C3CC[C@](O)(C(=O)CO)[C@@]3(C)CC3OC312 (some centres not stated)	·	·	-8%	-38%	?	7%
COC(=O)c1ccccc1NC(=O)COC(C)=O	-1%	0	0%	-5%	5.6µM*	-13%[38.3 µM]
COc1ccc2c(=O)c(C)c(-c3ccccc3)oc2c1CN(C)C	0%	·	·	-3%	·	·
Cc1ccc(C2CC(=O)N3CN(c4ccc(Br)cc4)CSC3=C2C#N)o1 (configuration not stated)	13%	-6	?	-77%[0.074 µM]	?	?
COc1cc(NS(=O)(=O)c2ccc(NC(=S)NC(=O)c3sc4cc(F)ccc4c3Cl)cc2)nc(OC)n1	?	-26	16µM*	0%[10 µM]	8.9µM*	-14%
Cc1ccnc(SCc2cc(=O)c(OC(=O)c3ccc(Cl)c([N+](=O)[O-])c3)co2)n1	0%	·	?	·	7.5µM*	-10%
COC(=O)c1oc2c(c1C)C(=O)CC(C)(C)C2	-18%[9.22 µM]	·	·	-46%	?	7%
O=C(c1ccc(-n2cccc2)cc1)N1CCCCC1	0%	·	·	-30%[10 µM]	32µM*	7%
COc1cccc(C(=O)Nc2ccc(S(=O)(=O)Nc3nccc(C)n3)cc2)c1	11%	·	28µM*	20%[10 µM]	-11%	6%
